# Measured values from PMC7862700, “An all-to-all approach to the identification of sequence-specific readers for epigenetic DNA modifications on cytosine”.
# Tests used:
# Assay in all cases: DAPPL (digital affinity profiling via proximity ligation, sequencing); 10 mM Tris-HCl pH 7.5, 50 mM NaCl, 1 mM DTT, 4% glycerol, room temperature, 30 min; GST-TFs on glutathione beads, 16-mer random dsDNA library, 0.1% formaldehyde crosslink after washing; high values mean tight binding
# [1] = molecular target: T1, FLI1 (Homo sapiens, UniProt Q01543 1-452); conditions: protein: recombinant; tags: N-terminal GST; dsDNA, one strand shown
# T1 sequence: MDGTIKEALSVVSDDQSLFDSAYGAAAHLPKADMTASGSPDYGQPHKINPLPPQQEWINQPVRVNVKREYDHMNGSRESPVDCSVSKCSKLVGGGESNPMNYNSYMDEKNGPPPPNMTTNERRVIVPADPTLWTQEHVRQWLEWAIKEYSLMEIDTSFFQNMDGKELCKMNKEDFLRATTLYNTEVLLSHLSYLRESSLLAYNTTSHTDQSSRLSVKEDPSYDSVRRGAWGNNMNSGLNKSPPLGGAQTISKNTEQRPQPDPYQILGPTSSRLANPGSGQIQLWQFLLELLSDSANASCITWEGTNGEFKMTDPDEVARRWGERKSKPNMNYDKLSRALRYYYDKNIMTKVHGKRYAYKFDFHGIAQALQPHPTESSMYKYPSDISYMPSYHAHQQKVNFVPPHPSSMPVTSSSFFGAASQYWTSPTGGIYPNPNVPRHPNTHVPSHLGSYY
# Summary of the method: (§1)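 Pools of DNA-barcoded human transcription factors, expressed in yeast as GST fusions on glutathione beads and combined with a tag-only sample, were incubated with 200 nmole of a 16-mer random double-stranded DNA library. Incubation took 30 min at room temperature in Tris/NaCl/DTT/glycerol buffer and was followed by washing, 0.1% formaldehyde crosslinking, proximity ligation (BsaI/T4 ligase, 1 h, 37 °C), PCR amplification and sequencing on an Illumina NextSeq500. Binding signal is the ratio of a hexamer's read frequency for a factor to its frequency for the tag-only sample.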
# [2] = molecular target: T2, ELK1 (Homo sapiens, UniProt P19419 1-428); conditions: protein: recombinant; tags: N-terminal GST; dsDNA, one strand shown
# T2 sequence: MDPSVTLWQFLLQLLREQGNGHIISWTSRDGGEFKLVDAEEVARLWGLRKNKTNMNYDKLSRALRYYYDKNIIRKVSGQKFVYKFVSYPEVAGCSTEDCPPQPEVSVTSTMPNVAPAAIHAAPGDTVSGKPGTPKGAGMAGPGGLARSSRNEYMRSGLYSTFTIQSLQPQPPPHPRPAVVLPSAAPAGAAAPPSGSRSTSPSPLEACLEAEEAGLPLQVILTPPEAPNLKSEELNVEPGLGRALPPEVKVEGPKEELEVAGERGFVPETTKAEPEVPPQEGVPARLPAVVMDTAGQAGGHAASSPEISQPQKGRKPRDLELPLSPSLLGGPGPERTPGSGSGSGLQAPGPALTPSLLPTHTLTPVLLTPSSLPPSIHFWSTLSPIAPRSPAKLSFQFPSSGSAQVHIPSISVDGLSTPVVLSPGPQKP
# Summary of the method: as §1
# [3] = molecular target: T3, GABPA (Homo sapiens, UniProt Q06546 1-454); conditions: protein: recombinant; tags: N-terminal GST; dsDNA, one strand shown
# T3 sequence: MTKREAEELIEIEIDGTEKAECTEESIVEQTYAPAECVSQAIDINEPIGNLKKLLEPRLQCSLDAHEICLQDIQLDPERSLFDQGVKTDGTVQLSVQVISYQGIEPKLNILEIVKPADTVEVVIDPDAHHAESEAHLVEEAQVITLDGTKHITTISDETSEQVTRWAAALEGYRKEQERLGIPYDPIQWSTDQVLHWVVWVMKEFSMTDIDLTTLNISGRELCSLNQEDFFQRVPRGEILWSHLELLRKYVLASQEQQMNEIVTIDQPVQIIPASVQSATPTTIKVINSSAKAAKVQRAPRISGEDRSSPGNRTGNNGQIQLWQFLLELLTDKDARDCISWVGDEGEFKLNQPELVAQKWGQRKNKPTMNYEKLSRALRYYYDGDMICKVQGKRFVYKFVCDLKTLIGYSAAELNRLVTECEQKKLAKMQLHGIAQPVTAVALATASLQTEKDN
# Summary of the method: as §1
# [4] = molecular target: T4, ERG (Homo sapiens, UniProt P11308 1-479); conditions: protein: recombinant; tags: N-terminal GST; dsDNA, one strand shown
# T4 sequence: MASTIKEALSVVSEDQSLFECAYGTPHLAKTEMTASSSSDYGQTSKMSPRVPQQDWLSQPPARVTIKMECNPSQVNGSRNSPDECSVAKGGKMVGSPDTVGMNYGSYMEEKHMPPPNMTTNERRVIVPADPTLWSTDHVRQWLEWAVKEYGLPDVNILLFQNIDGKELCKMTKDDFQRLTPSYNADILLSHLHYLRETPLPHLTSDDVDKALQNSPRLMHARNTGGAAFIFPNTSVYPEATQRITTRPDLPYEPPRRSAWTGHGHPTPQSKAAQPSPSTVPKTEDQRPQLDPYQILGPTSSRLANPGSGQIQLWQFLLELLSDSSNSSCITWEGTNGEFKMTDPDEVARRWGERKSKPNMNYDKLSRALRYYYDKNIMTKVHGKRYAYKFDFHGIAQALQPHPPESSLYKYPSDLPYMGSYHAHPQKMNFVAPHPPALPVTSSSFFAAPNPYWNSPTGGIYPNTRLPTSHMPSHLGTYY
# Summary of the method: as §1
# [5] = molecular target: ELF1 (Homo sapiens, UniProt P32519 1-619); conditions: protein: recombinant; tags: N-terminal GST; dsDNA, one strand shown
# Summary of the method: as §1
# [6] = molecular target: T5, EHF (Homo sapiens, UniProt Q9NZC4 1-300); conditions: protein: recombinant; tags: N-terminal GST; dsDNA, one strand shown
# T5 sequence: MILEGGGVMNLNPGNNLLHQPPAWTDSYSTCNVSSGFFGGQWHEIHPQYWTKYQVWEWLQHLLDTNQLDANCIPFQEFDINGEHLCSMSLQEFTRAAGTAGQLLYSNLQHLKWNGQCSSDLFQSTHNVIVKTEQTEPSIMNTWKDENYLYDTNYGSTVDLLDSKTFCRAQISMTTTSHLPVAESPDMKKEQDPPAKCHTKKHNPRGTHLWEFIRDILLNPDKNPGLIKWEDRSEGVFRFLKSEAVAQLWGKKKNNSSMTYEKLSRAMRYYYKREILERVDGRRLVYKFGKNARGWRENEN
# Summary of the method: as §1
# [7] = molecular target: SPI1 (Homo sapiens, UniProt P17947 1-270); conditions: protein: recombinant; tags: N-terminal GST; dsDNA, one strand shown
# Summary of the method: as §1
# [8] = molecular target: SPIB (Homo sapiens, UniProt Q01892 1-262); conditions: protein: recombinant; tags: N-terminal GST; dsDNA, one strand shown
# Summary of the method: as §1
# [9] = molecular target: T6, ELK3 (Homo sapiens, UniProt P41970 1-407); conditions: protein: recombinant; tags: N-terminal GST; dsDNA, one strand shown
# T6 sequence: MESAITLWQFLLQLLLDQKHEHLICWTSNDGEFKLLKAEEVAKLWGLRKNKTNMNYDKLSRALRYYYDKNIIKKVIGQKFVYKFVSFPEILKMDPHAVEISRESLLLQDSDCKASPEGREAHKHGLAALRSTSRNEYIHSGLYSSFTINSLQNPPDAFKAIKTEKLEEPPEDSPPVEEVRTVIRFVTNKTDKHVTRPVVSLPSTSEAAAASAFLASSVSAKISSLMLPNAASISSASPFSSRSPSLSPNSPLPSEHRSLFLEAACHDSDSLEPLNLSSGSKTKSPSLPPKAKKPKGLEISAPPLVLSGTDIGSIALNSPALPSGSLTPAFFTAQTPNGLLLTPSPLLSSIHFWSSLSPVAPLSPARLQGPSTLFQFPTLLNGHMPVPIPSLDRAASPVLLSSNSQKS
# Summary of the method: as §1
# [10] = molecular target: T7, FEV (Homo sapiens, UniProt Q99581 1-238); conditions: protein: recombinant; tags: N-terminal GST; dsDNA, one strand shown
# T7 sequence: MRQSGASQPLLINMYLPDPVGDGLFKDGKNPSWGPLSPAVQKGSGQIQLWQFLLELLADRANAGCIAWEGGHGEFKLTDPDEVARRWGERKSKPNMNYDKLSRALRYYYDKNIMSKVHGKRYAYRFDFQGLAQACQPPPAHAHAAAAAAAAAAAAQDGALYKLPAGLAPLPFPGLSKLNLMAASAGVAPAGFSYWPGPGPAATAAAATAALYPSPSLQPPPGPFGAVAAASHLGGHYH
# Summary of the method: as §1
# [11] = molecular target: ETV5 (Homo sapiens, UniProt P41161 1-510); conditions: protein: recombinant; tags: N-terminal GST; dsDNA, one strand shown
# Summary of the method: as §1
# [12] = molecular target: HSF1 (Homo sapiens, UniProt Q00613 1-529); conditions: protein: recombinant; tags: N-terminal GST; chain copies: 3; dsDNA, one strand shown
# Summary of the method: as §1
# [13] = molecular target: T8, SPIC (Homo sapiens, UniProt Q8N5J4 1-248); conditions: protein: recombinant; tags: N-terminal GST; dsDNA, one strand shown
# T8 sequence: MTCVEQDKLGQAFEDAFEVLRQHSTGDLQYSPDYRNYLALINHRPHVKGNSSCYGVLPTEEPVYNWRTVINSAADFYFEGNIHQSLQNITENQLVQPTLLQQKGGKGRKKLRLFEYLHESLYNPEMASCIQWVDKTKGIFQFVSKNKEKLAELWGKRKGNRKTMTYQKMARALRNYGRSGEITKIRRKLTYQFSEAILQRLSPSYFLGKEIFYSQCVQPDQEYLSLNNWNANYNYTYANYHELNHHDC
# Summary of the method: as §1
# [14] = molecular target: ELF4 (Homo sapiens, UniProt Q99607 1-663); conditions: protein: recombinant; tags: N-terminal GST; dsDNA, one strand shown
# Summary of the method: as §1
# [15] = molecular target: T9, ELK4 (Homo sapiens, UniProt P28324-2 1-405); conditions: protein: recombinant; tags: N-terminal GST; dsDNA, one strand shown
# T9 sequence: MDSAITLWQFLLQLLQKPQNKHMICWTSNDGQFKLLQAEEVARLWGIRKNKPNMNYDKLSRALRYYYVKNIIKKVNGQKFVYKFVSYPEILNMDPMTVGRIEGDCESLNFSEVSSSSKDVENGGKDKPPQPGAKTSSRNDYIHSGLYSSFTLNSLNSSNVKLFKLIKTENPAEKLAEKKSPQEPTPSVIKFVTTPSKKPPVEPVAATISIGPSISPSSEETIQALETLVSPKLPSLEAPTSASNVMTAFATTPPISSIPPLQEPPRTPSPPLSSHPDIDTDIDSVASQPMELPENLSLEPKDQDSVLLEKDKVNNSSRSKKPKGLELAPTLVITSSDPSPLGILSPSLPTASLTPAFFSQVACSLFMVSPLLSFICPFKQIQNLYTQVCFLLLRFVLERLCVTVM
# Summary of the method: as §1
# [16] = molecular target: T10, ETV2 (Homo sapiens, UniProt O00321 1-342); conditions: protein: recombinant; tags: N-terminal GST; dsDNA, one strand shown
# T10 sequence: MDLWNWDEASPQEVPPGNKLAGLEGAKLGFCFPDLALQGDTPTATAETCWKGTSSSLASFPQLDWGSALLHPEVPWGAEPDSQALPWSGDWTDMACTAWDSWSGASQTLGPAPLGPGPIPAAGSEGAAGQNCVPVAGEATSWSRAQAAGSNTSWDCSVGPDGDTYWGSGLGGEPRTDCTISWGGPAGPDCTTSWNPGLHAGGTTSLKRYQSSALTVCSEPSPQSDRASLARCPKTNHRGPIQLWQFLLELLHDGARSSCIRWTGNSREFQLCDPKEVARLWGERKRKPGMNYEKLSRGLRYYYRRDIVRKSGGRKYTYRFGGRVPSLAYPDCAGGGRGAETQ
# Summary of the method: as §1
# [17] = molecular target: T11, ELF3 (Homo sapiens, UniProt P78545 1-371); conditions: protein: recombinant; tags: N-terminal GST; dsDNA, one strand shown
# T11 sequence: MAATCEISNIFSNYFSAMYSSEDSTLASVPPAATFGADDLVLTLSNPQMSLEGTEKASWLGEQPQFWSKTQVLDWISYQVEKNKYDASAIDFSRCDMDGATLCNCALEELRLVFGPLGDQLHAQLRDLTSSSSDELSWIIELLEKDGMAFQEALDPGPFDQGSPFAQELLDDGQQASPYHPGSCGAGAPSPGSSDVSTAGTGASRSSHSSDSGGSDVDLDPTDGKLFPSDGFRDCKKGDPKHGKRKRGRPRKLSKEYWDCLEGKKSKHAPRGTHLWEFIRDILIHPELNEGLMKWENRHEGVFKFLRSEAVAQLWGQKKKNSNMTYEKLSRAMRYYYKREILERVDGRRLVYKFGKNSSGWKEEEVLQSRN
# Summary of the method: as §1
# [18] = molecular target: CRX (Homo sapiens, UniProt O43186 1-299); conditions: protein: recombinant; tags: N-terminal GST; dsDNA, one strand shown
# Summary of the method: as §1
# [19] = molecular target: ETV1 (Homo sapiens, UniProt P50549 1-477); conditions: protein: recombinant; tags: N-terminal GST; dsDNA, one strand shown
# Summary of the method: as §1
# Sequence of ELF4 (Q99607 whole entry): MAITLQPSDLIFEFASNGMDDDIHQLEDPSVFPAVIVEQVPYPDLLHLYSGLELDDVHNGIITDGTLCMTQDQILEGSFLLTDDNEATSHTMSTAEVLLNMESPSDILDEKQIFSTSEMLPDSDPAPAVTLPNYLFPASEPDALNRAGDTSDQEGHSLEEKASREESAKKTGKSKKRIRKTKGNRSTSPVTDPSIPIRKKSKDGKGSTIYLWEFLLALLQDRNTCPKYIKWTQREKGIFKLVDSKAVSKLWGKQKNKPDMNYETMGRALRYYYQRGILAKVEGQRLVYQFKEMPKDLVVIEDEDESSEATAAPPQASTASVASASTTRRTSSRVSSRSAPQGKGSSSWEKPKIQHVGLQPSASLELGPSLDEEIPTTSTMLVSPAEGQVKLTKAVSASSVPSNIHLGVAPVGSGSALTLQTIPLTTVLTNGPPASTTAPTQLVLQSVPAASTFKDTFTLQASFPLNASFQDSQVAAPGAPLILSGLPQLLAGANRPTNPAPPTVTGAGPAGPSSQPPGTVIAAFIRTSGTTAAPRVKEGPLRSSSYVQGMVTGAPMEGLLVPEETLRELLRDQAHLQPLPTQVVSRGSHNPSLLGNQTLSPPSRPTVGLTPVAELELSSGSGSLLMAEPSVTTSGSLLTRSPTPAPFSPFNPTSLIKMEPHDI
# Sequence of SPIB (Q01892 whole entry): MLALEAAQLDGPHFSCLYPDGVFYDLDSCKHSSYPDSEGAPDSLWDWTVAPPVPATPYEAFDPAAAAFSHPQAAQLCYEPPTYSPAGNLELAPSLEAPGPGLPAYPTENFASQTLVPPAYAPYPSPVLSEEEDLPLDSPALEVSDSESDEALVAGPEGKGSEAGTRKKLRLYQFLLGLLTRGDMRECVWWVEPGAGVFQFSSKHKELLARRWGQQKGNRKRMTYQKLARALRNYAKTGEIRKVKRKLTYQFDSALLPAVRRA
# Sequence of HSF1 (Q00613 whole entry): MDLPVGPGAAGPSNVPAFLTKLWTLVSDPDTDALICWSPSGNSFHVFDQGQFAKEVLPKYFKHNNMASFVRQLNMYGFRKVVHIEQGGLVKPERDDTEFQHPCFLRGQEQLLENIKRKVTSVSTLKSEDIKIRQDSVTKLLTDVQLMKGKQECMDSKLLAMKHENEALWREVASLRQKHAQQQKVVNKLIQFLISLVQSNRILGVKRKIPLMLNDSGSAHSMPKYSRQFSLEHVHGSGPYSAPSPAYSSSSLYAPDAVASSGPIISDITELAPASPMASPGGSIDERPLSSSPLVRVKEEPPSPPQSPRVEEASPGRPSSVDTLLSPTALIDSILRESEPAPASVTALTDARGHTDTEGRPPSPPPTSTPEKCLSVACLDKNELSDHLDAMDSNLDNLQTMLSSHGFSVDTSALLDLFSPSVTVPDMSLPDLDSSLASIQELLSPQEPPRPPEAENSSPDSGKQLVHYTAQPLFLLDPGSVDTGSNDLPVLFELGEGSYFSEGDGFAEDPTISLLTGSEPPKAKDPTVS
# Sequence of CRX (O43186 whole entry): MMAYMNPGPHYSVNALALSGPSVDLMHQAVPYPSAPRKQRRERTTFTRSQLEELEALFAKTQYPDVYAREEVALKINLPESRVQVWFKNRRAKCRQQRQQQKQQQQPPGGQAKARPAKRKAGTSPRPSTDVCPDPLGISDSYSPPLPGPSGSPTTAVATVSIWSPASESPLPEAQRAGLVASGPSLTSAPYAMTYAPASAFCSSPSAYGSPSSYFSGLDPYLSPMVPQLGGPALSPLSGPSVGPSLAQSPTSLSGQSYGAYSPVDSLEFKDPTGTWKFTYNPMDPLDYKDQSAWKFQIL
# Sequence of ELF1 (P32519 whole entry): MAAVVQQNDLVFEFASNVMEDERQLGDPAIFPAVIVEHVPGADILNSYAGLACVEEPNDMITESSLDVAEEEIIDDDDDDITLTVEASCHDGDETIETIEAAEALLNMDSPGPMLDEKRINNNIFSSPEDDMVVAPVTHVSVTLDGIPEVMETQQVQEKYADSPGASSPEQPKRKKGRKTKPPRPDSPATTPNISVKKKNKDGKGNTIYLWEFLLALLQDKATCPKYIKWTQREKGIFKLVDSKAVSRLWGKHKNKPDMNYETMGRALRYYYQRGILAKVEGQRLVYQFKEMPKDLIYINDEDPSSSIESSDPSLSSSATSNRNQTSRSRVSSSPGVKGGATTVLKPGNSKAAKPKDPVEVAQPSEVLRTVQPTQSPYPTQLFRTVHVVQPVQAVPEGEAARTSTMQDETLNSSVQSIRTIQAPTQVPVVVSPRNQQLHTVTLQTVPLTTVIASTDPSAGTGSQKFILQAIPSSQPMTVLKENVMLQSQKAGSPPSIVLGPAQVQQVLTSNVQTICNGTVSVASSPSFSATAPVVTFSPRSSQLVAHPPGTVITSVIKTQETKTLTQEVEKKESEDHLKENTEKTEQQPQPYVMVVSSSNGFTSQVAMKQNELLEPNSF
# Sequence of ETV5 (P41161 whole entry): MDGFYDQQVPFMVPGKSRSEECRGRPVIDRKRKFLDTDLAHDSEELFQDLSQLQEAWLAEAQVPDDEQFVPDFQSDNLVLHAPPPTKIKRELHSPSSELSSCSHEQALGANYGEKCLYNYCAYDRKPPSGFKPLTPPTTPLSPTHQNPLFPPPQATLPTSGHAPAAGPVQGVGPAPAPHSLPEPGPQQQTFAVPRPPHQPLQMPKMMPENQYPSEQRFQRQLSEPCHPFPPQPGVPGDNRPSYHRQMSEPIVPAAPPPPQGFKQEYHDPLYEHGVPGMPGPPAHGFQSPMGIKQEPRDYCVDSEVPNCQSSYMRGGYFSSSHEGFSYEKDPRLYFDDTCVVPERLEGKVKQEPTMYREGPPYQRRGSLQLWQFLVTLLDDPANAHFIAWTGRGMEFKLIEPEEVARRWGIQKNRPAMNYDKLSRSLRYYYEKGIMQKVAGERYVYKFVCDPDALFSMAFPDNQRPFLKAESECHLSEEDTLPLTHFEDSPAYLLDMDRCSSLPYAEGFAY
# Sequence of ETV1 (P50549 whole entry): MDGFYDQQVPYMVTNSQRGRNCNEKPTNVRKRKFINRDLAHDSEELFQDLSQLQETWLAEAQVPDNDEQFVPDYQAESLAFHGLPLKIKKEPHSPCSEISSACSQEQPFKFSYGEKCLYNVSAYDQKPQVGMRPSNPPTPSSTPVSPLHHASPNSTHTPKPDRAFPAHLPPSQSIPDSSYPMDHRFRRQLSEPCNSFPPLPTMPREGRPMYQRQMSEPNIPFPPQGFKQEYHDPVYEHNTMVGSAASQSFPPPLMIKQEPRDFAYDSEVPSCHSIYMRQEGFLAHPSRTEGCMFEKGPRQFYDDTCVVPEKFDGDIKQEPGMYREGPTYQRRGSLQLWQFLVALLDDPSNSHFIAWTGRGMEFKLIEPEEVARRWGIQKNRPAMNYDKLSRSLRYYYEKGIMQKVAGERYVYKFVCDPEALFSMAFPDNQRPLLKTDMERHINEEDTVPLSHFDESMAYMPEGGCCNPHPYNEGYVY
sequence,measurement,setting,value
CCCTCT,binding signal,[1],"1.31 fold enrichment (6-mer frequency, TF over GST control)"
same,binding signal,[2],"1.43 fold enrichment (6-mer frequency, TF over GST control)"
same,binding signal,[3],"1.37 fold enrichment (6-mer frequency, TF over GST control)"
same,binding signal,[4],"1.25 fold enrichment (6-mer frequency, TF over GST control)"
same,binding signal,[5],"1.28 fold enrichment (6-mer frequency, TF over GST control)"
same,binding signal,[6],"1.3 fold enrichment (6-mer frequency, TF over GST control)"
same,binding signal,[7],"1.28 fold enrichment (6-mer frequency, TF over GST control)"
same,binding signal,[8],"1.56 fold enrichment (6-mer frequency, TF over GST control)"
same,binding signal,[9],"1.51 fold enrichment (6-mer frequency, TF over GST control)"
same,binding signal,[10],"1.35 fold enrichment (6-mer frequency, TF over GST control)"
same,binding signal,[11],"1.33 fold enrichment (6-mer frequency, TF over GST control)"
same,binding signal,[12],"1.29 fold enrichment (6-mer frequency, TF over GST control)"
same,binding signal,[13],"1.14 fold enrichment (6-mer frequency, TF over GST control)"
same,binding signal,[14],"1.46 fold enrichment (6-mer frequency, TF over GST control)"
same,binding signal,[15],"1.6 fold enrichment (6-mer frequency, TF over GST control)"
same,binding signal,[16],"1.32 fold enrichment (6-mer frequency, TF over GST control)"
same,binding signal,[17],"1.34 fold enrichment (6-mer frequency, TF over GST control)"
same,binding signal,[18],"1.36 fold enrichment (6-mer frequency, TF over GST control)"
same,binding signal,[19],"1.25 fold enrichment (6-mer frequency, TF over GST control)"
